The results in this text go back to PubChem BioAssay (NCATS).

Results filed as inconclusive are left out. Calls of active or inactive are those of the source. Unless noted, the call rests on the fitted dose curve.

Assay [1] in a line: Quantitative High-Throughput drug screen in 47 multiple myeloma cell lines against the NCATS MIPE library collection: KMS28BM_JCRB cell viability assay (AID 1919874; active means well fitted cell-killing curve with a large enough effect; further: nearly all actives have a fitted effect of over 35% in size). In a few lines: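 MIPE 4.0 approved/investigational drugs; 500 cells/well; 48 h 37 °C humidified 5% CO2; CTG luminescence readout; DMSO = 100%, media = 0% viability.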
The nature of assay [2]: qHTS drug screen for cell cycle checkpoint inhibitors in PARPi-resistant BRCA-mutant ovarian cancer cell lines. (AID 1963452). As to conditions: PEO1/OlaR viability, CellTiter-Glo luminescence, 96 h; for Z-AUC: stronger effect = lower value. In a few lines:
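PEO1, PEO4 and PEO1/OlaR ovarian cancer cells, 600 per well, exposed 96 h at 37C to a dilution series. Viability read by CellTiter-Glo luminescence, normalized to DMSO and empty wells; activity summarized as Z-AUC.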

Where [3] appears, read: measured here: PEO1 parental Z-AUC.
Potency means the concentration at half of the fitted maximal effect.

As to `C=Cc1c(C)c2cc3nc(cc4[nH]c(cc5nc(cc1[nH]2)C(C)=C5CCC(=O)O)c(CCC(=O)OC)c4C)[C@@]1(C)C3=CC=C(C(=O)OC)[C@H]1C(=O)OC`, the Potency in assay [1] is 0.418 µM (active). Also, the Z-AUC in assay [2] is 0.838 (inactive); in assay [2] (setting [3]) it was 1.25; in assay [2] (measured here: PEO4 Z-AUC), 1.36.
Taken in the same sequence, the figures for `Cn1cnc2c(F)c(Nc3ccc(Br)cc3F)c(C(=O)NOCCO)cc21` were “inactive”, -0.612 (inactive), -0.742 and -0.428.
Taken in the same sequence, the figures for `CN1C(C(=O)Nc2ccccn2)=C(O)c2sc(Cl)cc2S1(=O)=O` were “inactive”, 0.627 (inactive), 0.551 and 0.669.
For `CCc1c(O)cc(O)c(C(=O)c2ccc(OCCN3CCOCC3)c(OC)c2)c1CC(=O)N(CCOC)CCOC` the same measures were 1.32 µM (active), -0.361 (inactive), -0.538 and 0.145.
In the case of `NC1=N[C@H]2[C@H](CS[C@H]2CCCCC(=O)O)N1`, the Potency entry in assay [1] is “inactive”. Besides, the Z-AUC in assay [2] was -0.195 (inactive); in assay [2] (setting [3]) it was 0.0828; in assay [2] (measured here: PEO4 Z-AUC), 0.00068.
For the compound `Oc1ccc(-c2ccc(-c3cc(Nc4cccc(CNC5CC5)c4)n[nH]3)cc2)c(O)c1`, in assay [1], the Potency is 1.32 µM (active). Also, the values for the Z-AUC in assay [2], in assay [2] (setting [3]) and in assay [2] (measured here: PEO4 Z-AUC) were -0.35 (inactive), 0.119 and 0.0871, respectively.
For `CC(C)[C@H](CO)Nc1nc(Nc2cccc(Cl)c2)c2ncn(C(C)C)c2n1` the same measures were 18.7 µM (active), 0.56 (inactive), 0.0457 and 0.284.
For `c1cc(CN2CCCNCCNCCCNCC2)ccc1CN1CCCNCCNCCCNCC1` the same measures were “inactive”, 0.916 (inactive), 0.744 and 1.11.
For `CN(C)CC(=O)N1CCC(c2ccc(NC(=O)c3ncc(C#N)[nH]3)c(C3=CCCCC3)c2)CC1`, the Potency in assay [1] is 26.4 µM (active). Moreover, the Z-AUC in assay [2] is -1.11 (inactive); in assay [2] (setting [3]) it was -0.797; in assay [2] (measured here: PEO4 Z-AUC) it was -0.584.
`C=CC(=O)Nc1ccc2ncnc(Nc3ccc(OCc4cccc(F)c4)c(Cl)c3)c2c1`: the Potency in assay [1] is 0.132 µM (active). For the same compound, the Z-AUC in assay [2] was -0.749 (inactive); in assay [2] (setting [3]), -1.48; in assay [2] (measured here: PEO4 Z-AUC), -1.57.
Take `C[C@H](NC(=O)[C@@H](O)c1cc(F)cc(F)c1)C(=O)N[C@@H]1C(=O)N(C)c2ccccc2-c2ccccc21`: the Potency entry in assay [1] was “inactive”. Besides, the figures for the Z-AUC in assay [2], in assay [2] (setting [3]) and in assay [2] (measured here: PEO4 Z-AUC) were 0.549 (inactive), 0.437 and 0.274, respectively.
For `COC(=O)[C@H](CCCN=C(N)N)NS(=O)(=O)c1ccc(C)cc1` the same measures were “inactive”, 1.53 (inactive), 1.46 and 1.
With `COc1ccc(C=Cc2cc(OC)c(OC)c(OC)c2)cc1NC(=O)[C@H](N)CO`, the Potency was 0.0118 µM (active) in assay [1] and 0.0549 µM (active) in assay [2]. The values for the Z-AUC in assay [2] (setting [3]) and in assay [2] (measured here: PEO4 Z-AUC) were -1.39 and -1.42, respectively.
As for `COC(=O)C1C2CC3c4[nH]c5cc(OC)ccc5c4CCN3CC2CC(OC(=O)c2cc(OC)c(OC)c(OC)c2)C1OC` (stereo not drawn), in assay [1], the Potency is 20.9 µM (active). In addition, the Z-AUC in assay [2] is 1.42 (inactive); in assay [2] (setting [3]), 0.441; in assay [2] (measured here: PEO4 Z-AUC), 0.416.
In the case of `CN(C)CCN1C(=O)c2cccc3cc(N)cc(c23)C1=O`, the Potency in assay [1] is 16.6 µM (active). In addition, the Z-AUC in assay [2] was -0.488 (inactive); in assay [2] (setting [3]), -0.749; in assay [2] (measured here: PEO4 Z-AUC) it was -0.88.
As to `C[C@@H](NCc1cc2ccccc2[nH]1)c1cccc2ccccc12`, in assay [1], the Potency entry was “inactive”. The Z-AUC in assay [2] is 0.66 (inactive); in assay [2] (setting [3]), 0.376; in assay [2] (measured here: PEO4 Z-AUC), 0.0374.
Taken in the same sequence, the figures for `CCOc1cc2c(c(F)c1OCC)C(=N)N(CC(=O)c1cc(N3CCOCC3)c(OC)c(C(C)(C)C)c1)C2` were 8.33 µM (active), -0.189 (inactive), 0.331 and 0.119.
For `O=[N+]([O-])c1cn2c(n1)OC[C@@H](OCc1ccc(OC(F)(F)F)cc1)C2` the same measures were “inactive”, 0.733 (inactive), 0.61 and 0.849.
As to `Cn1cnc(=N)c2[nH]cnc21`, the Potency in assay [1] is 0.0469 µM (active). Also, the Z-AUC in assay [2] was 1.05 (inactive); in assay [2] (setting [3]), 0.768; in assay [2] (measured here: PEO4 Z-AUC), 0.897.
As for `O=C(CCCCCCC(=O)Nc1cccnc1)NO`, the Potency in assay [1] is 4.18 µM (active). Further, the Z-AUC in assay [2] was 0.519 (inactive); in assay [2] (setting [3]), 0.211; in assay [2] (measured here: PEO4 Z-AUC), 0.136.
Consider `O=c1ccn([C@@H]2O[C@H](CO)[C@H](O)[C@@H]2F)c(=O)[nH]1`, for which the Potency result in assay [1] is “inactive”. Moreover, the values for the Z-AUC in assay [2], in assay [2] (setting [3]) and in assay [2] (measured here: PEO4 Z-AUC) were 0.179 (inactive), 0.56 and 0.262, respectively.
In the case of `COc1cccc2c1C(=O)c1c(O)c3c(c(O)c1C2=O)C[C@@](O)(C(=O)CO)C[C@@H]3O[C@H]1C[C@H](N)[C@@H](O)[C@H](C)O1`, the Potency in assay [1] was 0.418 µM (active); in assay [2], 0.219 µM (active). The Z-AUC in assay [2] (setting [3]) is -2.06; in assay [2] (measured here: PEO4 Z-AUC), -1.69.
Regarding `COc1ccc(S(=O)(=O)Nc2cc(-c3c(O)ccc4ccccc34)c(O)c3ccccc23)cc1`, the Potency in assay [1] is 3.72 µM (active). Further, the Z-AUC in assay [2] was 0.502 (inactive); in assay [2] (setting [3]), 0.417; in assay [2] (measured here: PEO4 Z-AUC), 0.118.
Taken in the same sequence, the figures for `CC(C)NC[C@@H](C(=O)N1CCN(c2ncnc3c2[C@H](C)C[C@H]3O)CC1)c1ccc(Cl)cc1` were 2.96 µM (active), 1.25 (inactive), 1.5 and 1.13.
Taken in the same sequence, the figures for `C[C@H](NC(=O)Cc1cc(F)cc(F)c1)C(=O)N[C@H](C(=O)OC(C)(C)C)c1ccccc1` were “inactive”, -0.609 (inactive), -0.43 and -0.265.
Taken in the same sequence, the figures for `CCCCOc1ccc(C(=O)Nc2ccc(F)cc2F)cc1` were “inactive”, -0.387 (inactive), -0.847 and -0.905.
As to `Cn1cc(C2=C(c3c4n(c5ccccc35)CCC(CN)C4)C(=O)NC2=O)c2ccccc21` (stereo not drawn), the Potency in assay [1] was 10.5 µM (active). Also, the Z-AUC in assay [2] is 0.936 (inactive); in assay [2] (setting [3]), 1.25; in assay [2] (measured here: PEO4 Z-AUC), 1.18.
